Drawing on PubChem BioAssay (NCI), this text covers growth inhibition for 37 molecules.

A short description of assay [1]: NCI Yeast Anticancer Drug Screen. Data for the rad50 strain (AID 155).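 Further: 0% = growth of vehicle-only cultures of the same strain.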 Conditions: S. cerevisiae rad50 strain growth inhibition; at 50.0 µM; active compounds read high. Summed up:
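Yeast carrying a defined DNA repair defect were exposed to test compounds, and growth was compared with vehicle-treated controls to give percent inhibition.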

Assay [2] in a line: NCI Yeast Anticancer Drug Screen. Data for the mec2-1 strain (AID 157). The note with it: S. cerevisiae mec2-1 strain, at 50.0 µM, active compounds read high. The method, boiled down:
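Strain: mec2-1 (DNA repair/cell cycle alteration). Compound exposure, then growth measured; inhibition expressed relative to vehicle.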

Assay [3] in a line: NCI Yeast Anticancer Drug Screen. Data for the sgs1 mgt1 strain (AID 161).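 Further: 0% = growth of cultures given vehicle only.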 The note with it: S. cerevisiae sgs1 mgt1 strain, at 50.0 µM, active compounds read high. Summed up:
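Mutant yeast exposed to compound; growth scored against vehicle-only wells.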

Assay [4] is described as follows: NCI Yeast Anticancer Drug Screen. Data for the cln2 rad14 strain (AID 165).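 Further: 0% = growth equal to vehicle treated cultures.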 The note with it: S. cerevisiae cln2 rad14 strain, at 50.0 µM, active compounds read high. The method, boiled down:
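Compounds are applied to the cln2 rad14 yeast strain, and growth is then compared with that of vehicle-treated cultures to give inhibition.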

The nature of assay [5]: NCI Yeast Anticancer Drug Screen. Data for the bub3 strain (AID 167). The note with it: S. cerevisiae bub3 mutant strain, at 50.0 µM, active compounds read high. Summed up: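 Compounds were applied to a genetically altered yeast strain carrying a cell-cycle control defect. Growth inhibition was scored against vehicle-treated controls.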
The nature of assay [6]: NCI Yeast Anticancer Drug Screen. Data for the mlh1 rad18 strain (AID 175). The note with it: S. cerevisiae mlh1 rad18 strain growth inhibition; at 50.0 µM; active compounds read high. The method, boiled down: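 Read-out is yeast growth inhibition, calculated against vehicle-only controls. The compound was applied to a strain engineered with DNA damage repair alterations.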

About 79,000 compounds went through this panel and 15% of them were active in at least one assay; those are over-represented in the sample as a whole. A number with no mark means an inactive call. Activity calls are given as the source filed them. No stated cut-off is given here; in the data, active means growth inhibition above about 70%; inactive means the rest. Where a SMILES comes first, the peptide text is derived from it. Bridges are numbered along the chain shown (N, C = ends). [ ]: non-standard residue; d: D form. The star is where a group is joined. ξ: configuration not given here. PhAc = O=C(Cc1ccccc1)*; ξP = O=C(O)C1CCCN1

As to `CCOC(=O)C1=C(C(=O)c2cccc3ccccc23)C(c2cccc([N+](=O)[O-])c2)C(C(=O)c2cccc3ccccc23)=C(C(=O)OCC)N1`, the growth inhibition in assay [1] is -12.9%; in assay [2], -7.75%; in assay [3], 13.7%; in assay [4], -26.3%; in assay [5] it was -45.6%; in assay [6], -25.2%.
Take `COc1ccc(CCNC(=S)NN)cc1OC`: the growth inhibition was -15.7% in assay [1]; -23.6% in assay [2]; -7.35% in assay [3]; -23.5% in assay [4]; -17% in assay [5]; -28.7% in assay [6].
Turning to `CS(=O)(=O)c1nsc(N)n1`, the growth inhibition is -14% in assay [1]; -8.6% in assay [2]; -5.25% in assay [3]; 2.15% in assay [4]; -0.1% in assay [5]; 2.7% in assay [6].
`Cc1ccc(C(=O)c2cc3c([nH]c4ccccc43)c(C)c2C(=O)O)cc1`: the growth inhibition in assay [1] was 15.8%; in assay [2], -9.55%; in assay [3], -5.1%; in assay [4] it was 28.6%; in assay [5], 21.5%; in assay [6] it was 21.1%.
Consider `Cc1nn(C(=O)c2ccccc2O)c2c1C(c1ccc(O)cc1)SC(N)=N2` (configuration not stated), for which the growth inhibition in assay [1] is 16.1%; in assay [2], 1.95%; in assay [3] it was 29.4%; in assay [4], 1.65%; in assay [5], 43.6%; in assay [6] it was 6.65%.
On to `[N-]=[N+]=C(C(=O)N1CCCC1=O)S(=O)(=O)c1ccccc1`, for which the growth inhibition in assay [1] is -17.3%; in assay [2], -12.4%; in assay [3], -17.9%; in assay [4] it was 5.45%; in assay [5], -14.4%; in assay [6], 2.45%.
`CCNc1nc2c(=O)n(C)c(=O)n(C)c2s1`: the growth inhibition is -31% in assay [1]; -26.2% in assay [2]; -4.05% in assay [3]; -6.2% in assay [4]; -10.6% in assay [5]; -5.65% in assay [6].
Turning to `CC(=O)NC(c1ccccc1)(c1ccccc1)c1ccccc1`, the growth inhibition in assay [1] was 12.1%; in assay [2], 8.15%; in assay [3], 14.8%; in assay [4] it was 5.2%; in assay [5], 31.1%; in assay [6] it was 19.5%.
For `COc1ccc(NC(=O)C(=O)NNC(=O)c2sc(NNC(C)=O)nc2C)c([N+](=O)[O-])c1`, the growth inhibition was 27.3% in assay [1]; -10.7% in assay [2]; 39.2% in assay [3]; 8.4% in assay [4]; 20.6% in assay [5]; 5.3% in assay [6].
`O=C1NNCc2c1sc1ccccc21`: the growth inhibition in assay [1] is 0.25%; in assay [2] it was -4.15%; in assay [3], -17.4%; in assay [4] it was -41.3%; in assay [5], -11.7%; in assay [6], 4.6%.
Take `Cc1ccc(S(=O)(=O)Nn2c(-c3ccccc3)c(C#N)c(-c3ccc([N+](=O)[O-])cc3)c(C#N)c2=O)cc1`: the growth inhibition was -0.65% in assay [1]; 16.2% in assay [2]; 8.6% in assay [3]; 11.6% in assay [4]; 20.1% in assay [5]; 37% in assay [6].
Consider `O=c1[nH]c(=O)n(C2OC(CO)C(O)C2O)cc1I` (configuration not stated), for which the growth inhibition was -10.2% in assay [1]; -9.95% in assay [2]; -6.9% in assay [3]; 15.2% in assay [4]; 5.6% in assay [5]; -13.8% in assay [6].
Turning to `CNC(=O)OCc1c(COC(=O)NC)c(-c2ccc(SC)cc2)n(C)c1C`, the growth inhibition in assay [1] was 24.9%; in assay [2], 8.4%; in assay [3] it was 47.4%; in assay [4] it was 0.1%; in assay [5], 2.6%; in assay [6], 49.7%.
On to `Cc1cccc(Cl)c1N`, for which the growth inhibition is -5.55% in assay [1]; -7.95% in assay [2]; 6.9% in assay [3]; 3.15% in assay [4]; -2.4% in assay [5]; -3.15% in assay [6].
`C=CCOC(=O)CCCCC`: the growth inhibition was 5% in assay [1]; -2.7% in assay [2]; 2.65% in assay [3]; 7.9% in assay [4]; -3.65% in assay [5]; 0.75% in assay [6].
On to `Cc1ncc([N+](=O)[O-])n1CCNC(=O)CCCCCn1ccnc1[N+](=O)[O-]`, for which the growth inhibition in assay [1] was 3.1%; in assay [2], -4.05%; in assay [3] it was -9.45%; in assay [4], 19.7%; in assay [5], -6.15%; in assay [6], -35.2%.
Consider `COC(=O)C(S)(NC(C)=O)C(C)C` (configuration not stated), for which the growth inhibition is 0.2% in assay [1]; -10.5% in assay [2]; -1.25% in assay [3]; -30.4% in assay [4]; -18.8% in assay [5]; 16.1% in assay [6].
For `CC1[C@@H]2CC=C3[C@H]4CCC5Cc6nc7c(nc6C[C@@]5(C)C4CC(=O)[C@]32CO[C@]12OC(C)(C)CC2O)CC1CC[C@@H]2C3=C[C@H]4O[C@@]5(O[C@@](C)(CO)C[C@@H]5O)C(C)[C@@]4(O)[C@]3(C)[C@@H](O)CC2[C@]1(C)C7` (some centres not stated), the growth inhibition in assay [1] is 37.5%; in assay [2], 40.9%; in assay [3] it was 90.7% (active); in assay [4] it was 57.2%; in assay [5], 47%; in assay [6], 40.1%.
`C1=C(c2ccccc2)OC(c2ccccc2)=C(c2ccccc2)[P+]1(c1ccccc1)c1ccccc1`: the growth inhibition is 99.5% (active) in assay [1]; 99.7% (active) in assay [2]; 99.7% (active) in assay [3]; 99.7% (active) in assay [4]; 99.5% (active) in assay [5]; 99.5% (active) in assay [6].
Regarding `Cc1ccc(NC(=O)/C=C/c2ccccc2)cc1Cl`, the growth inhibition in assay [1] was 2%; in assay [2] it was 14.2%; in assay [3] it was 8.15%; in assay [4], -5.5%; in assay [5], 27.4%; in assay [6], 16.1%.
As for `CCOC(=O)C(Nc1cc([N+](=O)[O-])ccc1C(=O)N1CCCCC1)(C(=O)OCC)N1CCCCC1`, the growth inhibition in assay [1] is 4.6%; in assay [2] it was 12.8%; in assay [3] it was 13.8%; in assay [4] it was 3.8%; in assay [5] it was 0.2%; in assay [6], 15%.
As to `CCOC(=O)CCC(NC(=O)N1CCN(c2c(C)nc(C)[nH]c2=O)CC1)C(=O)OCC` (configuration not stated), the growth inhibition is 11.6% in assay [1]; -0.1% in assay [2]; 10.6% in assay [3]; -4.7% in assay [4]; 12.7% in assay [5]; 18.6% in assay [6].
Consider `CC=C1C(C(=O)O)C1C(=O)O` (configuration not stated), for which the growth inhibition is 16.9% in assay [1]; 20.8% in assay [2]; -5.2% in assay [3]; -23.2% in assay [4]; 15.3% in assay [5]; -4.4% in assay [6].
In the case of `CCOc1ccc2nc(NC(=O)/C(CC(=O)CC(C3=C(O)c4ccccc4CC3=O)c3ccccc3)=N\O)sc2c1` (configuration not stated), the growth inhibition in assay [1] is -0.85%; in assay [2], -7%; in assay [3], -12.6%; in assay [4], -18.6%; in assay [5], -0.25%; in assay [6], -20.1%.
Turning to `COC(=O)c1c2c(C)ccc(C)c2nc2c(C)ccc(C)c12`, the growth inhibition in assay [1] was -5.6%; in assay [2], -41%; in assay [3], -2.05%; in assay [4], -15.3%; in assay [5], 22.7%; in assay [6] it was -41%.
Turning to `CN(C(=O)/C=C/c1ccccc1)c1ccccc1`, the growth inhibition in assay [1] was 45.6%; in assay [2], 13.4%; in assay [3] it was 49.5%; in assay [4], 27.1%; in assay [5], 43.3%; in assay [6], 32.4%.
`O=C1/C(=C/c2ccccc2)CN(C(=O)/C=C/c2ccccc2)C/C1=C\c1ccccc1`: the growth inhibition was -23.6% in assay [1]; -19.8% in assay [2]; -52% in assay [3]; -8.15% in assay [4]; -11.6% in assay [5]; -33.2% in assay [6].
Take `O=C1NCCCCC1CC/C=C/c1ccccc1` (configuration not stated): the growth inhibition in assay [1] was -13.7%; in assay [2], -23.2%; in assay [3], -3.7%; in assay [4], -9.6%; in assay [5], 32.5%; in assay [6] it was -5.85%.
For `CN(Cc1ccccc1)C(=O)c1ccc(C(=O)N(C)Cc2ccccc2)cc1`, the growth inhibition in assay [1] is 1.75%; in assay [2] it was -1.65%; in assay [3], 19.4%; in assay [4], -3.95%; in assay [5] it was 35.1%; in assay [6] it was 40.2%.
For the molecule `O=c1[nH]c(-c2ccccc2)nc(-c2ccccc2)c1Cc1cc2c(cc1O)OCC2`, the growth inhibition in assay [1] is -0.1%; in assay [2] it was -4.05%; in assay [3] it was 20.7%; in assay [4] it was 2.8%; in assay [5], 0.7%; in assay [6], -10.6%.
Regarding `CC1=C(OCCCl)C2CC1C1C(=O)N(c3ccccc3)C(=O)C21` (configuration not stated), the growth inhibition in assay [1] is -9.95%; in assay [2], -29.1%; in assay [3], -1.85%; in assay [4], -0.4%; in assay [5], -4.9%; in assay [6], -4.75%.
Regarding `CC1CNC(=S)O1` (configuration not stated), the growth inhibition in assay [1] is -18.2%; in assay [2] it was -15.5%; in assay [3] it was 5.05%; in assay [4], -7.05%; in assay [5], -32.1%; in assay [6], -16.7%.
For `O=C(CCC1CCCCC1)OC1CCCC1`, the growth inhibition in assay [1] was 12%; in assay [2] it was -4.45%; in assay [3], -2.7%; in assay [4] it was -5.1%; in assay [5], -2.3%; in assay [6], 24.3%.
As for `O=C(Cc1ccccc1)N[C@@H]1COC(=O)C2CCCN2C(=O)[C@@H]2CCCN2C1=O` (some centres not stated) (PhAc-[dS]-Pro-[ξP]; ester 1-C), the growth inhibition in assay [1] is -11.6%; in assay [2], -1.7%; in assay [3], 4.25%; in assay [4] it was 27.4%; in assay [5] it was 12.3%; in assay [6] it was 0.65%.
Take `COc1ccc(/C(Cl)=C(\CN(C)C)c2ccc(OC)c(OC)c2)cc1OC`: the growth inhibition in assay [1] was 41.5%; in assay [2], 18.6%; in assay [3], 10.3%; in assay [4], 27.9%; in assay [5] it was -5.85%; in assay [6] it was 24.1%.
For the molecule `Cc1cccc2c1Oc1ccccc1C2NC(=O)OCCc1ccccc1` (configuration not stated), the growth inhibition was -14.3% in assay [1]; -8.25% in assay [2]; -7.25% in assay [3]; -9.15% in assay [4]; -8.05% in assay [5]; 1.25% in assay [6].
As for `c1ccc2c[n+](Cc3ccc4ccccc4n3)ccc2c1`, the growth inhibition is 13% in assay [1]; -4.3% in assay [2]; 4.05% in assay [3]; -60% in assay [4]; -9.9% in assay [5]; 9.9% in assay [6].
